# Paper PMC7862700, “An all-to-all approach to the identification of sequence-specific readers for epigenetic DNA modifications on cytosine”
# Experiments:
# Assay in all cases: DAPPL (digital affinity profiling via proximity ligation, sequencing); 10 mM Tris-HCl pH 7.5, 50 mM NaCl, 1 mM DTT, 4% glycerol, room temperature, 30 min; GST-TFs on glutathione beads, 16-mer random dsDNA library, 0.1% formaldehyde crosslink after washing; high values mean tight binding
# [1] = molecular target: T1, FEV (Homo sapiens, UniProt Q99581 1-238); settings: protein: recombinant; tags: N-terminal GST; dsDNA, one strand shown
# T1 sequence: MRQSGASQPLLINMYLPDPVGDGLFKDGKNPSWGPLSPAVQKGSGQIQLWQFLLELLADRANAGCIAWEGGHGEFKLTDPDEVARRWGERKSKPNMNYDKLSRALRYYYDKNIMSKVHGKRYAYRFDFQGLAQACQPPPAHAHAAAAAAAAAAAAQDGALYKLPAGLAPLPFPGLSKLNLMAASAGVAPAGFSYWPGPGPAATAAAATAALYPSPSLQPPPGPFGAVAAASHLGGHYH
# In short: (§1)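 In yeast, human transcription factors were expressed with a GST fusion, then pulled down on glutathione beads and given DNA barcodes. Pooled with a tag-only sample, they were exposed to 200 nmole of a 16-mer random double-stranded DNA library (Tris/NaCl/DTT/glycerol buffer, room temperature, 30 min), washed, crosslinked with 0.1% formaldehyde, proximity-ligated using BsaI/T4 ligase for 1 h at 37 °C, PCR-amplified and read on an Illumina NextSeq500. Each hexamer's frequency of reads for a factor, divided by the matching frequency for the tag-only sample, gives the binding signal.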
# [2] = molecular target: ETV5 (Homo sapiens, UniProt P41161 1-510); settings: protein: recombinant; tags: N-terminal GST; dsDNA, one strand shown
# In short: as §1
# [3] = molecular target: HSF1 (Homo sapiens, UniProt Q00613 1-529); settings: protein: recombinant; tags: N-terminal GST; chain copies: 3; dsDNA, one strand shown
# In short: as §1
# [4] = molecular target: T2, SPIC (Homo sapiens, UniProt Q8N5J4 1-248); settings: protein: recombinant; tags: N-terminal GST; dsDNA, one strand shown
# T2 sequence: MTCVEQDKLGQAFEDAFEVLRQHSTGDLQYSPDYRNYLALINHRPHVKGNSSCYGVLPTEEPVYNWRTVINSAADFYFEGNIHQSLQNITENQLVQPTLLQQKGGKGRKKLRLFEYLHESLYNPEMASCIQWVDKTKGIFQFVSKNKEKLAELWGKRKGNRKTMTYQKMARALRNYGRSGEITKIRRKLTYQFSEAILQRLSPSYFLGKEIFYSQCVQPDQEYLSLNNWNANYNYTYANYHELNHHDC
# In short: as §1
# [5] = molecular target: ELF4 (Homo sapiens, UniProt Q99607 1-663); settings: protein: recombinant; tags: N-terminal GST; dsDNA, one strand shown
# In short: as §1
# [6] = molecular target: T3, ELK4 (Homo sapiens, UniProt P28324-2 1-405); settings: protein: recombinant; tags: N-terminal GST; dsDNA, one strand shown
# T3 sequence: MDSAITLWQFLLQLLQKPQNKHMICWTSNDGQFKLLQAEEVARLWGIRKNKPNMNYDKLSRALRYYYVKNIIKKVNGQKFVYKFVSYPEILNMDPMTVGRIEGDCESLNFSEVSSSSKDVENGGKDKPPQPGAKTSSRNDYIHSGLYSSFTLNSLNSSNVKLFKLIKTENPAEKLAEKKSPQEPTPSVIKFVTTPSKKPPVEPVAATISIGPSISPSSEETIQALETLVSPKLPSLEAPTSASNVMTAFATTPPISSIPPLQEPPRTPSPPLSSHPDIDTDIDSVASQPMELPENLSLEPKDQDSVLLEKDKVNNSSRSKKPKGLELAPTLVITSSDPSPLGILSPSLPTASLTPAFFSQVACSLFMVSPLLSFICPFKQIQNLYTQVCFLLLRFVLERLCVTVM
# In short: as §1
# [7] = molecular target: T4, ETV2 (Homo sapiens, UniProt O00321 1-342); settings: protein: recombinant; tags: N-terminal GST; dsDNA, one strand shown
# T4 sequence: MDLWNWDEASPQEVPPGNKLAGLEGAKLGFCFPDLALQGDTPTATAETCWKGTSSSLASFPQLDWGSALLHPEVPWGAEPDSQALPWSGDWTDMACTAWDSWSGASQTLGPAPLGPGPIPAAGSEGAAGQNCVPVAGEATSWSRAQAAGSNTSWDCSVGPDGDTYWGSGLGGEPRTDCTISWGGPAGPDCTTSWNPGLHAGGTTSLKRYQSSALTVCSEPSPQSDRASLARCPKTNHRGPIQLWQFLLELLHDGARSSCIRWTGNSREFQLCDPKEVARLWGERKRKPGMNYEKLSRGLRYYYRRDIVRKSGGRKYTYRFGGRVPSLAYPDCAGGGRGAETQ
# In short: as §1
# [8] = molecular target: T5, ELF3 (Homo sapiens, UniProt P78545 1-371); settings: protein: recombinant; tags: N-terminal GST; dsDNA, one strand shown
# T5 sequence: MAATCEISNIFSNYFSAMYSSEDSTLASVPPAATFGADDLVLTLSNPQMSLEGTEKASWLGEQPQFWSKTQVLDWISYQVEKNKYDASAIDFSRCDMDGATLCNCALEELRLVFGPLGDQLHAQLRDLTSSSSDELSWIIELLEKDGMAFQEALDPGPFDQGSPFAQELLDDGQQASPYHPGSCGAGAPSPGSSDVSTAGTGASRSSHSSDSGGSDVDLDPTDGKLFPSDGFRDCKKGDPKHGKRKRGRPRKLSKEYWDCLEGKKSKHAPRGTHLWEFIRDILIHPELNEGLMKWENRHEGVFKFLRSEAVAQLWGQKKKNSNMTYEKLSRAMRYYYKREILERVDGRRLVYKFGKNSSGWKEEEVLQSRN
# In short: as §1
# [9] = molecular target: CRX (Homo sapiens, UniProt O43186 1-299); settings: protein: recombinant; tags: N-terminal GST; dsDNA, one strand shown
# In short: as §1
# [10] = molecular target: ETV1 (Homo sapiens, UniProt P50549 1-477); settings: protein: recombinant; tags: N-terminal GST; dsDNA, one strand shown
# In short: as §1
# [11] = molecular target: T6, ERF (Homo sapiens, UniProt P50548 1-548); settings: protein: recombinant; tags: N-terminal GST; dsDNA, one strand shown
# T6 sequence: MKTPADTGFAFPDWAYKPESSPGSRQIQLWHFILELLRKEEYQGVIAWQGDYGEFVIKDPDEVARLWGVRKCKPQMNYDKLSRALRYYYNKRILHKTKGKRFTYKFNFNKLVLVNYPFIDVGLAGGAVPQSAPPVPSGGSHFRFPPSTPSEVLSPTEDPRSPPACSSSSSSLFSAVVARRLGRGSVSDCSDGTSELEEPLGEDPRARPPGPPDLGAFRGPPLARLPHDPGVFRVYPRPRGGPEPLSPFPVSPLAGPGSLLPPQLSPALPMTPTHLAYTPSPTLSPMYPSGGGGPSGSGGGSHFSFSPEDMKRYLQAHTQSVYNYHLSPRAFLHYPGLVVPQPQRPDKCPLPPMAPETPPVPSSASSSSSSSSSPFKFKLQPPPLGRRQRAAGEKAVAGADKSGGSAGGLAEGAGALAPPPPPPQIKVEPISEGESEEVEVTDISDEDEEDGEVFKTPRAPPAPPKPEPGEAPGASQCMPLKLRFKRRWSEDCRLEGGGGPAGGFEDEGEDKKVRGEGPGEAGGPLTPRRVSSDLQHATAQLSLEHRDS
# In short: as §1
# [12] = molecular target: T7, ETV3L (Homo sapiens, UniProt Q6ZN32 1-361); settings: protein: recombinant; tags: N-terminal GST; dsDNA, one strand shown
# T7 sequence: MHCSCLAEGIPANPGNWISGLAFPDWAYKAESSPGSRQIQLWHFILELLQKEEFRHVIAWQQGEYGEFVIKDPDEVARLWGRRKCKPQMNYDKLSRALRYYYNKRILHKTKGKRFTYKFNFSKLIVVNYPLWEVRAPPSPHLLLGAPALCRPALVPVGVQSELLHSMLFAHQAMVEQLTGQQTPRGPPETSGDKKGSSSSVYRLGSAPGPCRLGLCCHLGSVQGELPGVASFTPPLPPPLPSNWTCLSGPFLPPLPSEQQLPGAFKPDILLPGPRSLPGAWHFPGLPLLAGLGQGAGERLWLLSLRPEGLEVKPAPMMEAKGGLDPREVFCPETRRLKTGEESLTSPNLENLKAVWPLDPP
# In short: as §1
# [13] = molecular target: T8, ETS2 (Homo sapiens, UniProt P15036 1-469); settings: protein: recombinant; tags: N-terminal GST; dsDNA, one strand shown
# T8 sequence: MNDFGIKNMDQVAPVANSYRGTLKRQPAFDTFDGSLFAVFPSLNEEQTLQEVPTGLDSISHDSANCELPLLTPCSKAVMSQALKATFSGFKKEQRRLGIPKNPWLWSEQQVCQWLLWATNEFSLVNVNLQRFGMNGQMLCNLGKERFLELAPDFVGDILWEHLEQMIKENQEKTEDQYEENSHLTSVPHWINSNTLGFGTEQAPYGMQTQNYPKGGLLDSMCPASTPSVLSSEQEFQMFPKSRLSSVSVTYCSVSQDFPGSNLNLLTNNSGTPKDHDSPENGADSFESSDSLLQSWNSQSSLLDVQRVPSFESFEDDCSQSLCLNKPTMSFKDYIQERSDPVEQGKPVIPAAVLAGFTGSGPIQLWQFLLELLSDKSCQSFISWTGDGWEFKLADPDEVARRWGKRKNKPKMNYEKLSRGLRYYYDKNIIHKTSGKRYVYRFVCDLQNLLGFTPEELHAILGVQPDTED
# In short: as §1
# [14] = molecular target: T9, SPDEF (Homo sapiens, UniProt O95238 1-335); settings: protein: recombinant; tags: N-terminal GST; dsDNA, one strand shown
# T9 sequence: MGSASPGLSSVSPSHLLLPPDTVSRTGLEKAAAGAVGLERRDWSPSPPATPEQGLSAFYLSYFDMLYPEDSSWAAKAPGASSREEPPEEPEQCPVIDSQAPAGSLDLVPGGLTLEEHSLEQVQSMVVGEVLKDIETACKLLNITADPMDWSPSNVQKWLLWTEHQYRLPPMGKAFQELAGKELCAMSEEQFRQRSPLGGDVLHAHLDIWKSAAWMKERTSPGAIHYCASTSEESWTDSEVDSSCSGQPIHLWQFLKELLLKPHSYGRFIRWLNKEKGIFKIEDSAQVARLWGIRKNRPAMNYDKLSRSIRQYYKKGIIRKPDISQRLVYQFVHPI
# In short: as §1
# [15] = molecular target: T10, ETV7 (Homo sapiens, UniProt Q9Y603 1-341); settings: protein: recombinant; tags: N-terminal GST; dsDNA, one strand shown
# T10 sequence: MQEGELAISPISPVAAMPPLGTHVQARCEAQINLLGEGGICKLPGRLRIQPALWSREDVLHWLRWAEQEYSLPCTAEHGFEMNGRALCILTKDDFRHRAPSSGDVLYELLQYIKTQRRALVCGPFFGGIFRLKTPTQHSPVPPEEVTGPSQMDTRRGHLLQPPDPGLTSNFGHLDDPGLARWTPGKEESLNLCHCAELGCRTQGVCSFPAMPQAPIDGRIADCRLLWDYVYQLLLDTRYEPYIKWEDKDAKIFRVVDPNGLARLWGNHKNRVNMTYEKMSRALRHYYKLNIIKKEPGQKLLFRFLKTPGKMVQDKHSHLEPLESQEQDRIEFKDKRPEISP
# In short: as §1
# [16] = molecular target: T11, ELF5 (Homo sapiens, UniProt Q9UKW6-2 1-255); settings: protein: recombinant; tags: N-terminal GST; dsDNA, one strand shown
# T11 sequence: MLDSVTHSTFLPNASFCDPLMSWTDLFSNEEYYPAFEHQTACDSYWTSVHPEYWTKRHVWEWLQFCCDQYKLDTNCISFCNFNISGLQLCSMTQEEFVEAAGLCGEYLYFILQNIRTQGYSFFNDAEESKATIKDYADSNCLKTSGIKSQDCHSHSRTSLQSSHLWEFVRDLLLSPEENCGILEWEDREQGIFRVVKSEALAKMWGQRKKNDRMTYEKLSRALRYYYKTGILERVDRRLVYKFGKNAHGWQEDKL
# In short: as §1
# [17] = molecular target: T12, ETV3 (Homo sapiens, UniProt P41162-2 1-143); settings: protein: recombinant; tags: N-terminal GST; dsDNA, one strand shown
# T12 sequence: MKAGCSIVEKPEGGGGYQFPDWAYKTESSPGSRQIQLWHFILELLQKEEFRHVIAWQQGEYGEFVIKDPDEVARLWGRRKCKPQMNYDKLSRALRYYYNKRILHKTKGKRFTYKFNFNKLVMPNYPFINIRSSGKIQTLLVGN
# In short: as §1
# [18] = molecular target: ETV6 (Homo sapiens, UniProt P41212 1-452); settings: protein: recombinant; tags: N-terminal GST; dsDNA, one strand shown
# In short: as §1
# Chain of ETV6 (P41212 whole entry): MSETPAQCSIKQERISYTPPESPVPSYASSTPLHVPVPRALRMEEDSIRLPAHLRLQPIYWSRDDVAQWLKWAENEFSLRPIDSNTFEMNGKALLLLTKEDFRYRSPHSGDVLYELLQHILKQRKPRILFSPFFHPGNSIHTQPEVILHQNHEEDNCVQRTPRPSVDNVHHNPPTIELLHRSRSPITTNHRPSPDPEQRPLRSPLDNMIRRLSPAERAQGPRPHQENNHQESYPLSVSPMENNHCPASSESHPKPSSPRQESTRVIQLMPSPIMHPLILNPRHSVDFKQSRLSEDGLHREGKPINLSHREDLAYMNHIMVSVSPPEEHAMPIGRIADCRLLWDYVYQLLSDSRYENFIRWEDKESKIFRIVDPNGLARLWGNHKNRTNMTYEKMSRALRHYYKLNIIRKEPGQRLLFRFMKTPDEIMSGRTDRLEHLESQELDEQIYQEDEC
# Chain of CRX (O43186 whole entry): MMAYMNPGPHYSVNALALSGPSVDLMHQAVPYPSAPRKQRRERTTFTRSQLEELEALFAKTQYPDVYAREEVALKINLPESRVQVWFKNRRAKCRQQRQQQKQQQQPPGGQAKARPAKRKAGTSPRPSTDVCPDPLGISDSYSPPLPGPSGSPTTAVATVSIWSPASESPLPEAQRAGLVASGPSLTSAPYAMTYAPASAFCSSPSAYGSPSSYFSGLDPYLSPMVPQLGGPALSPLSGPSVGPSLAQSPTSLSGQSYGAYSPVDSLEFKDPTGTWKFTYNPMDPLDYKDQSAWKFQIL
# Chain of HSF1 (Q00613 whole entry): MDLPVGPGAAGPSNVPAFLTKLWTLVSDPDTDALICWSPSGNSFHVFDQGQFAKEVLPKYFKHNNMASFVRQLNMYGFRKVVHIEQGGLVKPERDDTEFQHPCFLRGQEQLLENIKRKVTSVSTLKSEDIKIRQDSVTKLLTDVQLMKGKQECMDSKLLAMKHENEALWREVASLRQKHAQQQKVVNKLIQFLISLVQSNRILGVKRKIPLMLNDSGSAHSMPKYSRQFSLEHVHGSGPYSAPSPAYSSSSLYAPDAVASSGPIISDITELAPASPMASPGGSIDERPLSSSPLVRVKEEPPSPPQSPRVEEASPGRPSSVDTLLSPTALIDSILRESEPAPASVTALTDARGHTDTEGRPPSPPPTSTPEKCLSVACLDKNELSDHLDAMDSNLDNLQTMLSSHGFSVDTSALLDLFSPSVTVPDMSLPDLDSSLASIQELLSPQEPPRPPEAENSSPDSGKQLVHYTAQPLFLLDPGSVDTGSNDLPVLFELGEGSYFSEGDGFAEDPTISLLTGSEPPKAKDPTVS
# Chain of ELF4 (Q99607 whole entry): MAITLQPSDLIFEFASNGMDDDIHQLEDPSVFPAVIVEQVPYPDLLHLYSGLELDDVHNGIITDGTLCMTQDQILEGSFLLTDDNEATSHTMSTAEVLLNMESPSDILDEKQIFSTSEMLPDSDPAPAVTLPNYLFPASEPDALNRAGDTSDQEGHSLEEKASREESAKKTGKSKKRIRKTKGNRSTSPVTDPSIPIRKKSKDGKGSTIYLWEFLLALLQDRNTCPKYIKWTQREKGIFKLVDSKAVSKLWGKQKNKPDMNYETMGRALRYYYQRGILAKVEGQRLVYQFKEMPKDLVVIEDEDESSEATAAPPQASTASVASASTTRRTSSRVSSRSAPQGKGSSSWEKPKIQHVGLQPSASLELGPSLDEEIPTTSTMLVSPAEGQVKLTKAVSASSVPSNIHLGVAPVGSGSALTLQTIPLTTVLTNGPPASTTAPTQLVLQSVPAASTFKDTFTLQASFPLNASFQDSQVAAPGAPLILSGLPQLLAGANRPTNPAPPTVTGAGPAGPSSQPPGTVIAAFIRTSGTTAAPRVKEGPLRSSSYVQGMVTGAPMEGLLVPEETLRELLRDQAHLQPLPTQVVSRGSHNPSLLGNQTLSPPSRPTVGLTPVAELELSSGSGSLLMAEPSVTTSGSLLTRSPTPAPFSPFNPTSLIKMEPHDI
# Chain of ETV1 (P50549 whole entry): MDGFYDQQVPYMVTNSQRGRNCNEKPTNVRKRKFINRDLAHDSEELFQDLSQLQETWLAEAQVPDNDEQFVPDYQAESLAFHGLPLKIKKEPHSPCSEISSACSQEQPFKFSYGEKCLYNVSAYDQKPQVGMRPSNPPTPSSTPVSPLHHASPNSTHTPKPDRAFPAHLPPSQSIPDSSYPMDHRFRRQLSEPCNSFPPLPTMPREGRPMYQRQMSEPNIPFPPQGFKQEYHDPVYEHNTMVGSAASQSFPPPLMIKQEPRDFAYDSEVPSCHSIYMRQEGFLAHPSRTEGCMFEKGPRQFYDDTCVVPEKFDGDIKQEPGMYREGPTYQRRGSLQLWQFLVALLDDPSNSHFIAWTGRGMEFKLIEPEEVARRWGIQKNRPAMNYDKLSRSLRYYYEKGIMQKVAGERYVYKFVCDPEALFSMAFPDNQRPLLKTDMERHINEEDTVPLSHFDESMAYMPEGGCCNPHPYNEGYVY
# Chain of ETV5 (P41161 whole entry): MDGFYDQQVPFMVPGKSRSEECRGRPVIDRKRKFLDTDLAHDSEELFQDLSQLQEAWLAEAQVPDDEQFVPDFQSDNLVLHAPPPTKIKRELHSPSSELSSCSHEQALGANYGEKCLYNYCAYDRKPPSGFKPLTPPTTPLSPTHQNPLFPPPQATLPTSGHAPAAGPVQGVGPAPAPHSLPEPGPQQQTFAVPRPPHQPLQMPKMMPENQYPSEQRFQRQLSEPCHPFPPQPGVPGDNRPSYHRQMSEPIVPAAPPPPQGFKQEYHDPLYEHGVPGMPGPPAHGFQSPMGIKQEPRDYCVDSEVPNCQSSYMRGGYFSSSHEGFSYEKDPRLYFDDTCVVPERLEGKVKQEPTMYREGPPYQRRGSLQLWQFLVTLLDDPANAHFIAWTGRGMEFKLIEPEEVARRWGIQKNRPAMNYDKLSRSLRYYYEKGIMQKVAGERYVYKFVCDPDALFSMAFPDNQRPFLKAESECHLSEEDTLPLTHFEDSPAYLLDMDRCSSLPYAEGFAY
sequence,measurement,setting,value
ATAGTT,binding signal,[1],"1.11 fold enrichment (6-mer frequency, TF over GST control)"
same,binding signal,[2],"1.25 fold enrichment (6-mer frequency, TF over GST control)"
same,binding signal,[3],"1.15 fold enrichment (6-mer frequency, TF over GST control)"
same,binding signal,[4],"1.14 fold enrichment (6-mer frequency, TF over GST control)"
same,binding signal,[5],"1.18 fold enrichment (6-mer frequency, TF over GST control)"
same,binding signal,[6],"1.39 fold enrichment (6-mer frequency, TF over GST control)"
same,binding signal,[7],"1.14 fold enrichment (6-mer frequency, TF over GST control)"
same,binding signal,[8],"1.29 fold enrichment (6-mer frequency, TF over GST control)"
same,binding signal,[9],"1.1 fold enrichment (6-mer frequency, TF over GST control)"
same,binding signal,[10],"1.11 fold enrichment (6-mer frequency, TF over GST control)"
same,binding signal,[11],"1.23 fold enrichment (6-mer frequency, TF over GST control)"
same,binding signal,[12],"1.27 fold enrichment (6-mer frequency, TF over GST control)"
same,binding signal,[13],"1.18 fold enrichment (6-mer frequency, TF over GST control)"
same,binding signal,[14],"1.12 fold enrichment (6-mer frequency, TF over GST control)"
same,binding signal,[15],"1.19 fold enrichment (6-mer frequency, TF over GST control)"
same,binding signal,[16],"1.12 fold enrichment (6-mer frequency, TF over GST control)"
same,binding signal,[17],"1.31 fold enrichment (6-mer frequency, TF over GST control)"
same,binding signal,[18],"1.21 fold enrichment (6-mer frequency, TF over GST control)"
